An excerpt weighted towards active compounds, which were near 4% of everything screened.
p53null 39C kill: p53 null cell cytotoxicity, nonpermissive temperature. Potency, µM (titrated, usually from 46.1 µM), inactives show top-dose activity, negative = cell killing, most hits filed as cytotoxic. 55,000 tested, 0.97% active. H1299 p53-null (neo) cells, 39C, ATPlite viability, 24 h. AID 904;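 also: potency is read from the fitted curve at half-maximal effect; 0% = DMSO only and -100% = full killing by 100 µM tamoxifen; nearly all actives have a fitted effect of over 50% in size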
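Cells seeded at 600/well, 37C overnight. Compound added (up to 46 uM), plates shifted to 39C for 24 hr. ATPlite added, luminescence read after 20 min at room temperature.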
p53null 32C tox: selectivity test: cytotoxicity in p53 null cells, permissive temperature; H1299-neo p53 null cells, ATP luminescence, 24 h, 32C; Potency, µM (doses to about 46.1 µM), without a hit: at the highest dose activity change, negative = cytotoxicity, hits mostly cytotoxic; 55,000 tested, 0.62% active;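 also: potency is read from the fitted curve at half-maximal effect; 0% = DMSO only and -100% = full killing by 100 µM tamoxifen; nearly all actives have a fitted effect of over 55% in size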
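AC50 values derive from Hill modelling of qHTS concentration-response data (up to 46 uM) in H1299-neo cells. Cells were treated 24 h at 32C following overnight attachment at 37C; viability was read as cellular ATP.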
GALC G270D up: raises human GALC G270D mutant activity in cells | 145M-Twi-hGALC-G270D cells (Twitcher mouse brain line with human GALC G270D), HMU-beta-Gal fluorescence, 48 h | Potency, µM (titrated, usually from 57.5 µM), hits mostly activators | 45,000 tested, 0.1% active | AID 1159614; also: potency is read from the fitted curve at half-maximal effect; 0% is about no effect; nearly all actives have a fitted effect of over 65% in size
Target sequence (P54803 whole entry G286D): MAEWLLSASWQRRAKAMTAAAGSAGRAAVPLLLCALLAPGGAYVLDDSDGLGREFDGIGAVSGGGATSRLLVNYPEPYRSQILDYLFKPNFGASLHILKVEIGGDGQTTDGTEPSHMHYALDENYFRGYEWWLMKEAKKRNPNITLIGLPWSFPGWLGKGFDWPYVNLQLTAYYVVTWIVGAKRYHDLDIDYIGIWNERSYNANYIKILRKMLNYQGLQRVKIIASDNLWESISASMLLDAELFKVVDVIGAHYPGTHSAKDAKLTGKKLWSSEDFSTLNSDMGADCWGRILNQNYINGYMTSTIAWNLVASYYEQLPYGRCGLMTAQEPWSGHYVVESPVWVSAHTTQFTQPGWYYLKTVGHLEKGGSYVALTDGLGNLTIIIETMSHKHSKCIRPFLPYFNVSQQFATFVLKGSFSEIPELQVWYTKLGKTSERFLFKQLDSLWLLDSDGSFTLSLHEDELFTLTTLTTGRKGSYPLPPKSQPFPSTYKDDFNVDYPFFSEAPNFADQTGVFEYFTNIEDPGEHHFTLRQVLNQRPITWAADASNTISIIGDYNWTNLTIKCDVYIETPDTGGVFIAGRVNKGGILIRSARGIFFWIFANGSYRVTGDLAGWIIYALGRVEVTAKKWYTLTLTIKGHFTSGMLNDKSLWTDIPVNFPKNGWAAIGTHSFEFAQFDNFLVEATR
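Fluorescence readout: HMU-β-gal cleavage by mutant GALC (0.1 mM final, citrate/phosphate pH 5.2 with 1 mg/mL taurocholate), stopped with carbonate/bicarbonate plus Triton X-100. Cells: murine Twitcher 145M-Twi expressing human G270D GALC; qHTS for activators.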
OvCa metastasis: ovarian cancer metastasis inhibition, 3D TME model. Potency, µM (titrated, usually from 45.8 µM), for inactives: top-dose activity change, negative = inhibition, most hits filed as inhibitors. 46,000 tested, 0.1% active. SKOV3ip1-GFP adhesion/invasion on 3D omental model, fluorescence;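 also: potency is read from the fitted curve at half-maximal effect; plate controls were DMSO wells for no effect and tomatine positive control wells for full effect; nearly all actives have a fitted effect of over 65% in size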
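qHTS, 4-pt dose (0.36-46 umol/L); SKOV3ip1-GFP, 1,200 cells/well, no FBS; primary omental fibroblast/mesothelial co-culture 48 h pre-grown; 2 h RT + 16 h 37 C; PBS wash, 4% PFA; GFP count 488/509 nm.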
DRV1 agonist: GPR32 (DRV1) agonism, beta-arrestin recruitment. O75388. CHO-K1 GPR32 beta-arrestin PathHunter luminescence, 90 min; zero percent set by DMSO-only wells. activation, % at 76.9 µM. 48,000 tested, 2.5% active. AID 1346428;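 active = activation of at least 60% and not above a set upper limit, about 1 call in 100 departs from these limits; inconclusive = activation of 40% to 60%, or above that upper limit; inactive = activation under 40%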; also: 0% is about no effect
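Agonism was scored as beta-arrestin recruitment to ProLink-fused GPR32 in stably transfected CHO-K1 cells, giving a chemiluminescent beta-Gal signal; compounds were incubated 90 min at 37 °C.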
NTMT1 inhibitor: blocks human N-terminal methyltransferase 1 activity; Q9BV86; NTMT1 MTase-Glo SAH luminescence, purified enzyme; Potency, µM (doses to about 114 µM), for the others: at the highest dose activity change, negative = inhibition, hits mostly inhibitors; 59,000 tested, 2.5% active; AID 1645870;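 also: potency is read from the fitted curve at half-maximal effect; plate controls were DMSO vehicle for no effect and no enzyme for full effect; nearly all actives have a fitted effect of over 65% in size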
Active calls of the source: *; i = inactive; ? = inconclusive; nt = no result given; ! = repeats disagree; [ ] = dose if it differs, or a comment. Unless noted, calls follow the shape of the dose curve; as a rule, active = well fitted curve in the direction sought with a large enough effect; inconclusive = small, poorly fitted or top-dose-only effect, or another doubt; inactive = no such curve, though single readings can be large; an effect the other way counts as inactive or inconclusive.

SMILES | p53null 39C kill | p53null 32C tox | GALC G270D up | OvCa metastasis | DRV1 agonist | NTMT1 inhibitor
CC(C)NCCCn1c(Sc2cc(Cl)cc(Cl)c2)nc2c(N)ncnc21 | nt | nt | nt | nt | nt | -18%
CCCOC(=O)c1cccc(Nc2nc(CCC)cc(=O)[nH]2)c1 | 47% | 51% | nt | i | 87* | nt
COc1ccc(Cl)cc1NC(=O)CSc1c2c(nc3ccccc13)CCC2 | 61% | 12% | i | -6% | -28 | 2%
C=CC(=O)N1CCN(C(=O)CNc2cc(I)c(Cl)cc2O)CC1 | nt | nt | nt | nt | nt | 0%[57.5 µM]
O=C(NCCc1ccccc1)c1ccc2c(c1)nc1n2CCOC1 | 10µM* | 7.9µM* | i | -5% | -7 | 3%
Cc1ccc(NC(=O)Nc2ccc3nc(N4CCN(C)CC4)cc(C)c3c2)cc1C | ? | ? | i | ? | ? | 89µM*
COc1ccc2c(c1)CCc1c(C(=O)Nc3c(C)nn(Cc4ccc(Cl)cc4)c3C)noc1-2 | 31% | 39% | i | i | 6 | 4%
N#Cc1ccc(N2CCN(c3ccc(F)cc3)CC2)cc1 | 38% | -4% | nt | nt | nt | nt
CCCN1CCN(CCCNC(=O)c2ccc3c(c2)sc2nc(-c4ccc(OCC)cc4)cn23)CC1 | 25µM* | ? | i | ? | -1 | ?
CCOc1ccccc1NC(=O)c1sc2nc(C)cc(C)c2c1N | 4% | -1% | i | 9% | -2 | 0%
COCCCn1c(SCc2ccccc2F)nc2c(sc3ccccc32)c1=O | 40% | 5% | 32µM* | -9% | 2 | -4%
CCCOc1ccc(C(=O)N2CCC(c3nc4ccccc4s3)CC2)cc1 | -17% | 11% | i | 11% | 0 | ?
CC(C)OCCCn1c(SCC(=O)Nc2ccc(F)cc2)nc2c(sc3ccccc32)c1=O | 2% | -9% | i | 17% | -4 | 0%
COc1ccc(NC(=O)c2oc3ccc4c(c3c2C)C(=O)CC(C)(C)O4)cc1OC | 3.2µM* | 13µM* | i | 6% | -3 | -14%
Cc1oc(-c2ccc(Cl)cc2)nc1CN1CCCC(C(=O)NCc2ccccc2)C1 (stereo unspecified) | -12% | -3% | i | -13% | 106* | ?
Cc1csc(NC(=O)c2sc3nc4c(c(C(F)(F)F)c3c2N)CCC4)n1 | nt | nt | nt | 19% | nt | 27µM*!
COC(=O)c1ccccc1NC(=O)[C@H]1O[C@@H]2OC(C)(C)O[C@@H]2[C@H]2OC(C)(C)O[C@H]21 | -7% | -1% | i | i | -37 | 12%
CCN(CC)c1cc(C)c2cc(NC(=O)c3ccc(F)cc3Cl)ccc2n1 | -13% | -13% | i | ? | 18 | 1%
CSc1ccc(-c2nc3cccc(C)n3c2Nc2ccc(Cl)cc2)cc1 | 33% | 12% | i | 4% | -2 | 0%
Cc1ccc(OCC(=O)Nc2nnc(SCc3cc(=O)c4ccccc4[nH]3)s2)cc1 | -6% | 7% | i | 2% | 120* | 9%
CCSc1nn(CC(=O)Nc2ccc(C(=O)OC)cc2)c(N)c1S(=O)(=O)c1ccc(C)cc1 | 26% | 43% | i | -2% | 11 | -3%
Oc1ccc(Nc2nc(-c3ccc(Cl)cc3)nc3ccccc23)cc1 | 16µM* | ? | i | -16% | -17 | -15%
COc1ccc(CCNS(=O)(=O)c2ccc(F)c(C(=O)Nc3ccc(Cl)cc3)c2)cc1OC | 27% | 52% | i | -9% | 64* | 9%
CCc1ccc(-n2nc(CO)c(C(=O)NCC(c3ccccc3)c3ccccc3)n2)cc1 | -14% | 0% | i | -6% | -22 | 6%
Cc1ccc(C2c3c(-c4cc(C)ccc4O)n[nH]c3C(=O)N2Cc2ccco2)cc1 (stereo unspecified) | ? | 18µM* | i | ? | 43 | 7%
O=C(Nc1ccc2nc(SCC(=O)N3CCOCC3)sc2c1)c1cccc(Cl)c1 | ? | 32µM* | i | i | 2 | 16%
N#Cc1ccc(-c2ccc(CNc3ccc(N4CCC(C#N)CC4)cc3)o2)cc1 | nt | nt | nt | nt | nt | -8%[57.5 µM]
Cc1oc(-c2ccccc2)nc1CNS(=O)(=O)c1ccc(Cl)cc1 | -6% | 0% | i | -7% | 115* | 6%
